# Assay results from the supplement of paper PMC6555819.
# Experiments:
# Assay in all cases: PBM binding z-score (relative to random genomic background probes); higher = stronger binding; sequences stand for … in GC…GCGATTGACAGCGTAGAATGAAGG
# [1] = tested on: RARb homodimer (NR concentration 270 nM)
# Procedure, shortened: (§1)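 Binding buffer was PBS pH 7.4 with 2% milk, 0.02% Triton X-100, 1 mM DTT, 0.2 mg/mL BSA and 0.4 mg/ml salmon testes DNA. In it, ligand-free nuclear receptor dimers were incubated 1 h on custom Agilent 4×180K protein-binding microarrays carrying double-stranded probes. Antibodies against each partner (one per run) detected binding, and z-scores were calculated against random background probes after regression normalization of scanned fluorescence.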
# [2] = tested on: RARg:RXRa (NR concentration 270 nM, RXRa partner concentration 90 nM)
# Procedure, shortened: as §1
# [3] = tested on: RARg homodimer (NR concentration 270 nM)
# Procedure, shortened: as §1
# [4] = tested on: RXRa DBDmut IVT, anti-RXR (DBD mutation: RXRa K156A/R161A, NR concentration 90 nM)
# Procedure, shortened: as §1
# [5] = tested on: RXRa homodimer (NR concentration 180 nM)
# Procedure, shortened: as §1
# [6] = tested on: THRa:RXRa (NR concentration 90 nM, RXRa partner concentration 90 nM)
# Procedure, shortened: as §1
# [7] = tested on: THRa homodimer (NR concentration 90 nM)
# Procedure, shortened: as §1
# [8] = tested on: VDR homodimer (NR concentration 270 nM)
# Procedure, shortened: as §1
Sequence,PBM binding z-score [1],PBM binding z-score [2],PBM binding z-score [3],PBM binding z-score [4],PBM binding z-score [5],PBM binding z-score [6],PBM binding z-score [7],PBM binding z-score [8]
TGAATGAGGTTCAAGATCAGGGAACGTGGCGTCG,0.237,1.24,0.706,2.14,1.66,0.882,-0.612,1.64
AGAATGAGGTTATTTAGATCAGGGAATTGCGGTC,0.824,1.13,0.824,2.53,1.9,2.17,1.06,1.48
CAGCCTAGGTCAGGGCCAGTTTAGGAGGAACGTT,2.63,3.06,3.48,0.133,1.63,2.2,0.659,-0.142
GCGACTGGGGCATCAGCAGGTTACTATAACTTAA,0.782,0.807,0.379,0.136,0.331,0.816,0.104,0.0737
CGTCCAAGGTCAAAGTTCAGTGAAGAGATGACGG,4.6,7.44,7.1,4.25,8.84,4.31,1.92,4.39
CCTACGGGGCCAAAAAGGTCATTGATGCCGATAA,4.54,5.07,4.8,1.23,5.09,3.44,0.423,3.98
CAAACTAGGTCAAGGCCAAAGTCGGTTTGTGCCA,3.53,3.91,4.51,1.81,2.77,2.91,1.39,1.22
ACTATTAGTTGAGACGAGGGCAACCGCTAGGTTG,1.35,0.408,0.507,0.704,0.516,2.66,0.222,0.863
ATCGAAAGGTCGTGAGGGGAGTATACAGAAAGGC,2.78,4.4,3.89,1.72,5.16,2.72,0.843,1.42
CCAGACAGTTGAGAAGGTAACTCAGCCTCGATTA,0.381,0.25,0.293,0.456,0.203,0.25,0.485,0.252
CAAACTAGGTCAAAGGCCAAAGTCGAGCCAACCA,3.34,5.06,4.83,1.8,4.98,3.05,0.429,0.659
TCTCGGAGGAAACGAAGGTCAGAGCTTTCCAGAG,2.69,1.88,1.53,-0.239,1.5,1.38,-0.547,-0.0279
ATCTCTAGGTAAAGATAGTTCAGTAAATGCAAAT,1.08,0.439,0.876,0.336,0.446,0.803,0.595,0.651
AATACAGGGTCAACGTAGGCCAGAGTACGCACAG,3.8,6.08,5.84,3.18,6.81,4.35,1.24,3.28
CCGACTGGGGCAAGGTTGCCATAACGCACAGCCA,0.376,0.327,0.556,-0.586,0.107,0.0473,-0.389,-0.526
TCAGCTAGGTCAGTTGGTCAGCTAACGAGCTGCC,2.61,2.79,3.45,0.986,0.749,0.928,-0.339,-0.91
TCATATAGGTGAACAGGTGAAAGTCCGTAAGTTA,1.38,1.52,1.13,1.68,1.75,1.13,0.464,0.153
CGTCCAAGGTCAAGGCCAGTGAAAGAGACTCGAA,3.8,5.88,6.13,3.31,5.24,3.71,2.15,1.61
GATACAGGGTAAGCTAGAGGCCAGAGTATGGAAA,0.413,0.988,0.547,-0.967,0.303,0.219,-0.653,-0.382

Sequence,PBM binding z-score [1],PBM binding z-score [2],PBM binding z-score [3],PBM binding z-score [4],PBM binding z-score [5],PBM binding z-score [6],PBM binding z-score [7],PBM binding z-score [8]
GCGACTGGGGCAAATCAGGTTACCATAAGGTTGG,1.4,0.714,0.619,-0.00232,0.576,4.22,0.742,-0.198
GCTTACGGGTCAAACGTTATAGCATGAATAGAAT,2.24,4.8,4.42,2.47,5.6,2.24,-0.707,1.11
AGAATGAGGTTATACGTAGACCAGGGAAGAAAGT,0.866,1.63,1.19,1.61,2.16,1.98,0.296,0.999
CCGACTGGGGCAGAAAGCTTACCATACCATCCGG,-0.46,-0.395,-0.221,-0.744,-0.422,-0.808,-0.889,-0.719
CCGACTGGGACAGAAAGGTTACCATACCATCCGG,2.12,1.37,0.963,-0.641,1.61,1.19,-0.195,-0.17
CAAACTAGCTCACAGAGGTCAAAGTCCGTGCGTA,4.34,5.3,4.81,1.5,6.31,3.53,1.27,3.71
TCTTGTAGATCAATAGAGGTTAAGAAGGTGCGCT,1.27,0.969,0.482,0.518,1.33,2.37,-0.695,0.298
GCTAGTTGGTCAGTAAAAGGTCACACAGCGGTCG,4.98,5.92,5.1,0.686,5.48,3.67,1.78,2.18
ATCTCTAGGTAACACGTTCAGTGAAAGAGAGGAC,0.49,0.475,0.586,-0.0545,0.391,0.954,0.748,0.453
AATAGAGGGTCACTAGGCCAGAGTAGGTACGAAT,3.01,4.11,4.52,1.93,4.2,1.99,0.353,1.1
CAAACTAGGTCGAAGGTCAAAGTCGAGCCAACCA,3.79,5.7,4.29,1.85,6.86,3.5,0.693,1.71
AATACAGGGTCATAGTAGGCCAGAGTACGCACAG,3.26,4.92,4.13,3.36,5.63,4.23,1.41,3.6
CGTCAAAGTTCAAGGTAACGTAGCAGAAAGCAGC,3.85,5.5,6.15,4.38,4.75,3.01,1.09,3.26
TAGCCTAGGTCAAGGGCCAGTATACCACGCGAAC,3.4,4.09,4.75,0.34,3.58,2.78,0.832,0.272
CTCGAAAGGTCGGTTGGGGTGAGTATACGGATAA,2.88,3,2.42,1.18,2.69,4.95,1.86,1.55
AGTCTAAGTTCAGGACGAGGTAACGTAAAGCACG,1.85,3.11,2.65,3.28,1.57,3.56,1.99,2.62
CCTAGCAGGCCATTCTGGGTCACTCAAGGCTTGA,2.48,1.3,1.75,0.405,1.14,4.1,0.668,0.435
ACCGACAGGTGATGAAGGTAACTCAGGCTATCAT,0.0533,0.16,0.23,-0.271,0.299,0.649,-0.149,-0.217
TTACCAAGGTGAAAGGTCGTTCATGCACGCCTTG,2.8,4.33,2.27,0.778,5.93,3.24,0.876,1.96
